Data from PubChem BioAssay AID1159580 (chemical genetic matrix, 2015).
Several values for one entry are separate records, joined by “and”; a condition that tells them apart may be missing. Equal entries are not always repeated. In all, about 5,500 compounds went through this assay and about 2,000 (36%) were called active. Not shown: some 18% with an inconclusive outcome. Rule as the data show it: active = normalized growth mostly below about 0.91 (no sharp cut-off); inconclusive = no clear call, values can overlap the other calls; inactive = mostly above about 0.92. Some of the results follow.

Experiment: chemical genetic growth profiling, strain panel (AID 1159580);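 also: tested at 20 µM; growth read once vehicle control cultures reached saturation at 30 °C; 1 = growth at the plate median or of vehicle wells; lower values mean less growth of the strain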
Settings: S. cerevisiae deletion strains, growth OD

Measured: normalized growth

Nc1ccc(N=Nc2ccccc2)c(N)n1
active: locus YAL021C, strain ccr4, hits give low values 0.597 | locus YAL026C, strain drs2, hits give low values 0.262 | locus YAL030W, strain snc1, hits give low values 0.909 | locus YBL061C, strain skt5, hits give low values 0.841 | locus YBR009C, strain hhf1, hits give low values 0.635 | locus YBR021W, strain FUR4, hits give low values 1.16 [resistant] | locus YBR023C, strain chs3, hits give low values 0.764 | locus YBR231C, strain swc5, hits give low values 0.742 | locus YBR279W, strain paf1, hits give low values 0.807 | locus YCL011C, strain gbp2, hits give low values 0.78 | locus YCL016C, strain dcc1, hits give low values 0.739 | locus YCL069W, strain vba3, hits give low values 0.725 | locus YDL192W, strain arf1, hits give low values 0.901 | locus YDR069C, strain doa4, hits give low values 0.846 | locus YDR137W, strain rgp1, hits give low values 0.351 | locus YDR195W, strain ref2 1.61 [resistant] | locus YDR297W, strain sur2, hits give low values 0.828 | locus YDR334W, strain swr1, hits give low values 0.833 | locus YDR335W, strain msn5, hits give low values 0.785 | locus YDR392W, strain spt3, hits give low values 0.6 | locus YEL003W, strain gim4, hits give low values 0.712 | locus YEL061C, strain CIN8 (second series), hits give low values 0.838 | locus YER015W, strain faa2, hits give low values 0.794 | locus YER016W, strain bim1, hits give low values 0.853 | locus YER111C, strain swi4, hits give low values 0.801 | locus YER155C, strain BEM2 (second series), hits give low values 0.226 | locus YFR010W, strain ubp6, hits give low values 0.862 | locus YGL173C, strain kem1, hits give low values 0.668 | locus YGL227W, strain vid30, hits give low values 0.83 | locus YGL240W, strain doc1, hits give low values 0.832 | locus YGL253W, strain hxk2, hits give low values 0.695 | locus YGR135W, strain pre9, hits give low values 0.854 | locus YHR013C, strain ard1, hits give low values 0.573 | locus YHR027C, strain rpn1, hits give low values 0.798 | locus YHR142W, strain chs7, hits give low values 0.543 | locus YJL095W, strain BCK1 (second series), hits give low values 0.478 | locus YJL129C, strain trk1, hits give low values 1.14 [resistant] | locus YJL164C, strain tpk1, hits give low values 0.759 | locus YJL166W, strain qcr8, hits give low values 0.494 | locus YJL187C, strain SWE1, hits give low values 0.727
inactive: locus YAL013W, strain DEP1, hits give low values 0.984 | locus YBR171W, strain sec66, hits give low values 0.96 | locus YBR229C, strain ROT2, hits give low values 1 | locus YCL029C, strain bik1, hits give low values 1.03 | locus YCR088W, strain abp1, hits give low values 0.945 | locus YDL005C, strain med2, hits give low values 1 | locus YDL035C, strain GPR1, hits give low values 0.932 | locus YDL040C, strain nat1, hits give low values 0.978 | locus YDL074C, strain BRE1, hits give low values 0.866 | locus YDL101C, strain DUN1, hits give low values 0.968 | locus YDL134C, strain PPH21, hits give low values 0.999 | locus YDL185W, strain tfp1, hits give low values 0.998 | locus YDR001C, strain nth1, hits give low values 1 | locus YDR101C, strain arx1, hits give low values 0.995 | locus YDR150W, strain NUM1, hits give low values 1.01 | locus YDR159W, strain sac3, hits give low values 0.884 | locus YDR162C, strain NBP2, hits give low values 0.939 | locus YDR318W, strain mcm21, hits give low values 0.951 | locus YDR388W, hits give low values 0.997 | locus YDR502C, strain sam2, hits give low values 0.954 | locus YEL037C, strain rad23, hits give low values 0.922 | locus YEL061C, strain CIN8, hits give low values 0.997 | locus YER110C, hits give low values 1.01 | locus YER155C, strain BEM2, hits give low values 1.03 | locus YER167W, strain BCK2, hits give low values 1.02 | locus YGL078C, strain dbp3, hits give low values 0.937 | locus YGL086W, strain mad1, hits give low values 0.971 | locus YGL167C, strain pmr1, hits give low values 0.977 | locus YGL248W, strain PDE1, hits give low values 0.989 | locus YGR078C, strain PAC10, hits give low values 0.918 | locus YGR229C, strain SMI1, hits give low values 0.996 | locus YGR252W, strain gcn5, hits give low values 0.943 | locus YHR030C, strain SLT2, hits give low values 0.995 and 0.956 | locus YHR079C, strain IRE1 (second series), hits give low values 0.99 | locus YHR079C, strain IRE1, hits give low values 0.965 | locus YHR094C, strain hxt1, hits give low values 1.02 | locus YHR129C, strain ARP1, hits give low values 1.01 | locus YHR200W, strain rpn10, hits give low values 0.983 | locus YIL066C, strain RNR3, hits give low values 0.956 | locus YIL073C, strain SPO22, hits give low values 0.972 | locus YIL125W, strain kgd1, hits give low values 1.02 | locus YIR030C, strain dcg1, hits give low values 1.02 | locus YJL092W, strain hpr5, hits give low values 0.945 | locus YJL095W, strain BCK1, hits give low values 0.833 and 0.952 | locus YJL115W, strain asf1, hits give low values 1.01 | locus YJL134W, strain LCB3, hits give low values 1 | locus YJL154C, strain vps35, hits give low values 0.98 | locus YJL168C, strain set2, hits give low values 1 | locus YJL187C, strain SWE1 (second series), hits give low values 0.961 | locus YJR043C, strain POL32, hits give low values 0.984 | locus YJR066W, strain TOR1, hits give low values 0.91
